Assay outcomes deposited in PubChem BioAssay by National Center for Advancing Translational Sciences (NCATS).
Rows were chosen to be rich in hits. Some 10% of all compounds tested hit in one or more screens of this group.
RORg inh: inhibitors of mouse ROR gamma transcriptional activity. P51450. Drosophila S2 Gal4-RORgamma UAS-luciferase reporter, 20 h. Potency, µM (titrated, usually from 53.6 µM), for the others: at the highest dose activity change, negative = inhibition, actives largely listed as inhibitors. hit rate 5.4% among 310,000. AID 2551; note: % is set by controls: 0 for no effect and ±100 for the full control effect; nearly all actives have a fitted effect of over 60% in size
Target sequence (P51450 whole entry, looked up, the tested form may be a part): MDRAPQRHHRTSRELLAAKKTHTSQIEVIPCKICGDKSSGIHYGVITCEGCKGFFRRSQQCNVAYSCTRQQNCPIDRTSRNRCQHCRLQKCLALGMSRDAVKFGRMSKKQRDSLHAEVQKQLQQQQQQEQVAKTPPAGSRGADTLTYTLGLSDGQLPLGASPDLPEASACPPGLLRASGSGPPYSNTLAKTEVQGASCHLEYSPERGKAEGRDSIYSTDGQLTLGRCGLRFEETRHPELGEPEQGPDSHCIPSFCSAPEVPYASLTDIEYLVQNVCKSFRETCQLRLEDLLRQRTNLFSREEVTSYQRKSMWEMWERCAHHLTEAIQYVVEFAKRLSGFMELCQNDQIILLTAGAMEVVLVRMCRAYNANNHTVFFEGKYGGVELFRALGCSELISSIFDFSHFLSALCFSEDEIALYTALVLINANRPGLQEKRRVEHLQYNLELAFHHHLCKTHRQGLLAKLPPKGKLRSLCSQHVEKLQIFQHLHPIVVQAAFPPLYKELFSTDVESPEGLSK
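Drosophila S2 cells stably expressing Gal4-DBD/mouse RORγ fusion under metallothionein promoter plus UAS-luciferase; compound 1 h, then 700 uM CuSO4 induction for 20 h at ambient temperature; inhibition read as reduced luminescence.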
MCF10A rerep: inducers of DNA re-replication in MCF 10A breast cells; MCF 10A DNA re-replication, Hoechst nuclear intensity, 48 h; Potency, µM (top dose mostly 46.1 µM), without a hit: top-dose activity, positive = re-replication, actives largely listed as activators; AID 624296; hit rate 2.9% among 350,000; note: % of control where 0% means no effect; nearly all actives have a fitted effect of over 50% in size
Gal4-VP16 FLuc: Gal4-VP16 reporter inhibition counter-screen | Drosophila S2 Gal4-VP16 UAS-luciferase, luminescence, 20 h | Potency, µM (doses to about 53.6 µM), inactives show top-dose activity, negative = inhibition, most hits filed as inhibitors | hit rate 3.5% among 310,000 | AID 2546;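 note: Gal4-VP16 expression switched on by copper sulfate through the metallothionein promoter; % is set by controls: 0 for no effect and ±100 for the full control effect; nearly all actives have a fitted effect of over 50% in size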
KB-V1 cytotox: KB-V1 MDR subline cytotoxicity; hit rate 3.4% among 400,000; AID 1347076; KB-V1 MDR cells viability, CellTiter-Glo, 72 h; Potency, µM (highest dose often 46.1 µM), hits mostly cytotoxic; note: % is set by controls: 0 for no effect and ±100 for the full control effect; nearly all actives have a fitted effect of over 60% in size
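Luminescent ATP read-out (CellTiter-Glo, 10 min) measures survival of drug-selected KB-V1 MDR cells after 72 h, 37 degrees C compound exposure. Medium: phenol-red-free DMEM, 10% FBS. Values from fitted concentration-response curves.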
KB-3-1 cytotox: KB-3-1 parental cell cytotoxicity; Potency, µM (highest dose often 46.1 µM), most hits filed as cytotoxic; AID 1347075; hit rate 1.4% among 400,000; KB-3-1 viability, CellTiter-Glo ATP luminescence, 72 h; note: % is set by controls: 0 for no effect and ±100 for the full control effect; nearly all actives have a fitted effect of over 60% in size
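KB-3-1 cells, DMEM (no phenol red) + 10% FBS; compound by pin transfer, 72 h, 37 °C. Readout: CellTiter-Glo luminescence after 10 min. Data normalized, curve-fitted.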
SW480 rereplic: inducers of DNA re-replication in SW480 colon cancer cells | Potency, µM (titrated, usually from 46.1 µM), inactives show top-dose re-replication activation, usual class: activators | SW480 DNA re-replication, Hoechst DNA content imaging, 48 h | hit rate 1.8% among 340,000 | AID 624297; note: % of control where 0% means no effect; nearly all actives have a fitted effect of over 55% in size
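Per well, 250 cells were exposed to pinned compound for 48 hr. Nuclear DNA was visualised with Hoechst (40 min, 37 C) and total object intensity recorded by fluorescence scanning.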
* hit, by the source's call; i = inactive; ? = inconclusive; nt = no result given; [ ] = remark or other dose. Calls come from the whole dose curve; as a rule, active = well fitted curve in the direction sought with a large enough effect; inconclusive = small, poorly fitted or top-dose-only effect, or another doubt; inactive = no such curve, though single readings can be large; an effect the other way counts as inactive or inconclusive. Potency is the fitted concentration of half-maximal effect.

SMILES | RORg inh | MCF10A rerep | Gal4-VP16 FLuc | KB-V1 cytotox | KB-3-1 cytotox | SW480 rereplic
CC(OCC(O)CN(C)CCOc1ccccc1)c1ccc(Cl)cc1 (centres undefined) | 12% | -1% | -17% | 16µM* | i | -1%
CC(Oc1cccc(Cl)c1)C(=O)Nc1cc(Cl)ccc1N1CCOCC1 (centres undefined) | nt | ? | nt | ? | i | 9.2µM*
COc1ncc2ncc(=O)n(C)c2n1 | -24% | nt | 3% | nt | nt | nt
CCOC(=O)c1nn(-c2ccc(Br)cc2)cc1C(=O)c1cccc2ccccc12 | ? | ? | -2% | 12µM* | ? | ?
Cn1c(=O)c(C#N)c(-c2ccc(F)cc2)c2cc(C(=O)c3cc(Cl)cc(Cl)c3O)cnc21 | -73% | ? | 18µM* | i | ? | 8%
O=C(NCC1CCCO1)C(=O)NCC(c1ccco1)N1CCN(c2ccccc2)CC1 (centres undefined) | 7% | 0% | -4% | 21µM* | i | ?
Cc1nn(-c2cccc(C(F)(F)F)c2)c(Cl)c1/C=N/Nc1cccc(C(=O)O)c1 | -20% | 1% | ? | i | i | 1%
Cc1ccc2[nH]c3c(c2c1)CC/C(=C/c1ccccc1)C3=O | 4µM* | ? | 6.3µM* | 13µM* | i | ?
CCOC(=O)c1ccc2c(c1)NCc1cccc(OC)c1O2 | 44% | -2% | 20% | i | i | -5%
COCCC(=O)N1CCC(Oc2ccc(C(=O)NCCSC)cc2)CC1 | -16% | -7% | -5% | i | i | -5%
COCC(=O)N(CCc1ccc(OC)c(OC)c1)Cc1nc2ccccc2c(=O)[nH]1 | -32% | 9% | -13% | i | i | ?
CN(Cc1ccccc1)Cc1nc2c(c(=O)n(C)c(=O)n2C)n1Cc1ccc(F)cc1 | ? | 10% | -5% | 9.2µM* | i | 4%
O=C(NC(=S)NNS(=O)(=O)c1ccccc1)c1cccnc1 | ? | 7% | -10% | i | i | 3%
COc1ccc(NCC(=O)Nc2ccc(Cl)cc2C)c(OC)c1 | 2% | 10% | -9% | i | i | 16µM*
CC(=O)OC1[C@H](Oc2c(O)c(C)c3c4c2[C@@H](C)CC[C@@H]4[C@@H](C)C[C@@H]3C=C(C)C)OC[C@@H](O)[C@@H]1O (some centres undefined) | nt | ? | nt | i | i | -9%
Cc1ccc(S(=O)(=O)NC(Cc2ccccc2)C(=O)NN)cc1 (centres undefined) | -17% | 2% | 4% | i | i | ?
CCOC(=O)c1ccc(NC(=O)C2CCCN(c3ncnc4onc(C)c34)C2)cc1 (centres undefined) | nt | nt | nt | i | i | nt
COc1cc(OC)c(OC)cc1/C=C1\CCC/C(=C\c2cc(OC)c(OC)cc2OC)C1=O | 3% | 16µM* | -10% | ? | ? | ?
CC(=O)OC[C@@H]1O[C@@H](O/N=C2/C[C@@H](O)[C@@H](O)[C@@H]3[C@H]4C(=O)N(c5ccc(F)cc5F)C(=O)[C@@H]4CC[C@H]23)[C@H](OC(C)=O)[C@H](OC(C)=O)[C@@H]1OC(C)=O | -37%[10 µM] | nt | -5%[10 µM] | nt | nt | nt
COc1ccc(NC(=O)c2cc3c(=O)n(Cc4cccnc4)ccc3nc2C)cc1Cl | nt | nt | nt | i | i | nt
Cc1ccc(S(=O)(=O)NCCC(=O)Nc2cccc(Cl)c2)cc1 | 38% | 0% | 2% | 16µM* | i | 0.29µM*
C/C(=N\NC(=S)Nc1ccc(F)cc1)c1ccc2c(c1)OCCO2 | 1.3µM* | 5.8µM* | 4µM* | 12µM* | ? | ?
Cn1cc([N+](=O)[O-])c(C(=O)Nc2cc(Oc3cccnc3)cc([N+](=O)[O-])c2)n1 | ? | 9.2µM* | -2% | ? | ? | 10µM*
COC(=O)N/N=C/c1ccc(-c2cc(Cl)cc(Cl)c2)o1 | 19% | 4% | -7% | ? | ? | -1%
COc1ccc(-c2c(C)sc(NC(=O)c3ccnn3C)c2C#N)cc1 | -19% | 20% | ? | ? | 10µM* | -330%
SMILES | RORg inh | MCF10A rerep | Gal4-VP16 FLuc | KB-V1 cytotox | KB-3-1 cytotox | SW480 rereplic
O=[N+]([O-])c1ccc(-c2nc(-c3ccncc3)no2)cc1 | -24% | -9% | ? | 18µM* | i | 2%
Cc1cc(C(=O)N2CCCC(N3CCN(c4cccc(C(F)(F)F)c4)CC3)C2)c(C)o1 (centres undefined) | -5% | ? | -5% | i | i | 18µM*
CCOc1ccc(C2C(C(=O)c3ccc(C)o3)=C(O)C(=O)N2c2nc(C)c(C(=O)OC)s2)cc1 (centres undefined) | 1.1µM* | ? | -26% | ? | ? | 1%
NN(Cc1ccccc1)C(=S)Nc1ccc(Cl)c(Cl)c1 | 11µM* | 1% | ? | i | i | 4%
COc1cc(OC)cc(C(=O)Nc2ccc3c(c2)CCCN3C(=O)c2cccs2)c1 | ? | ? | 3% | ? | ? | -11%
Cc1c(Cl)cccc1NC(=O)CNc1cccc(C(F)(F)F)c1 | 25% | -2% | 4% | i | i | nt
Cn1c(SCc2c(Cl)cccc2Cl)nnc1-c1ccc2nonc2c1 | 31% | ? | -8% | i | i | 12%
Cc1cccc2cc(CN(CC3CCCO3)C(=S)Nc3ccccc3)c(=O)[nH]c12 (centres undefined) | -23% | ? | -13% | 3.7µM* | i | 16%
COc1cc(C(=O)Nc2nccs2)ccc1OCc1c(C)noc1C | ? | ? | -3% | i | i | -5%
CN(C(=O)c1cccc(NC(=O)Cc2ccc(NC(=O)C3CCCN(C(=O)CCc4ccccc4)C3)cc2)c1)C1CCCC1 (centres undefined) | nt | ? | nt | i | 6.5µM* | 3%
COc1cc(C(=O)N2CCN(c3cccc(C(F)(F)F)c3)CC2)ccc1OCC(=O)N1CCOCC1 | nt | 0% | nt | 18µM* | i | -4%
O=C(COC(=O)c1ccc([N+](=O)[O-])s1)NCc1ccccc1 | 11µM* | -3% | -24% | i | i | -2%
COc1cc2[nH]c(=S)nc(NCc3cccs3)c2cc1OC | 6.3µM* | -14% | 13µM* | i | i | -13%
CC1=C(C(=O)OCc2ccc3c(c2)OCO3)C(c2ccc(Cl)cc2)NC(=O)N1 (centres undefined) | -17% | ? | -26% | 12µM* | ? | 7%
CCCCNC(=O)CSc1nc2ccc(N3CCOCC3)cc2c(=O)n1Cc1ccc(OC)cc1 | ? | ? | -2% | i | i | -3%
Cc1cc(Br)ccc1NC(=S)NCCc1ccccc1 | 2.5µM* | 0% | 6.3µM* | i | i | 17%
CCC(=O)Nc1ccc(CC)cc1-c1nc2ccccc2n(CC(=O)Nc2cccc(Cl)c2)c1=O | nt | nt | nt | i | i | nt
Cc1cc(NC2CCCCC2)nc(-c2ccccc2O)n1 | 30% | 18µM* | 2% | ? | ? | 0%
CCc1nn(CC(=O)N(CC)Cc2ccccc2)c(=O)c2cc3occc3n12 | nt | nt | nt | i | i | nt
CC1(C(=O)N/N=C/c2ccc([N+](=O)[O-])o2)CC1(Br)Br (centres undefined) | -9% | ? | ? | 18µM* | ? | 4.6µM*
O=C(N=Nc1c(O)[nH]c2ccccc12)Nc1ccccc1 | nt | 0% | nt | i | i | -5%
Clc1cccc(/C=N/Nc2nc(Cl)nc3ccccc23)c1 | 2µM* | 16% | -2% | i | ? | ?
CCCCn1c(CN(Cc2ccccc2)Cc2ccccc2)nc2c1c(=O)n(C)c(=O)n2C | nt | ? | nt | ? | ? | -2%[9.22 µM]
